PubChem BioAssay (NCATS)
Records with an inconclusive call do not appear. Activity calls are given as the source filed them. The call rests on the fitted dose curve; in most records, active means well fitted curve in the direction sought with a large enough effect; inconclusive means small, poorly fitted or top-dose-only effect, or another doubt; inactive means no such curve, though single readings can be large; an effect the other way counts as inactive or inconclusive.

What was measured:
[1] = qHTS of pediatric cancer cell lines to identify multiple opportunities for drug repurposing: Primary screen for TC32 cells (AID 1347089); further: nearly all actives have a fitted effect of over 60% in size
Outline: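 TC32 cells, 500-1,000/well in growth medium, compound-treated 48 h at 37 °C; viability from CellTiter-Glo luminescence. Primary screen: MIPE 11-point (0.78 nM–46 µM final), NPC 8-point (0.59 nM–46 µM final); confirmatory at 11-point dilutions.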

[2] = qHTS of pediatric cancer cell lines to identify multiple opportunities for drug repurposing: Primary screen for DAOY cells (AID 1347090); further: nearly all actives have a fitted effect of over 55% in size
Outline: (§1)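 Eight- or eleven-point concentration series, 48 h treatment at 37 degrees C in growth media; readout CellTiter-Glo luminescence. Potency and efficacy were taken from the concentration-response curves.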

[3] = qHTS of pediatric cancer cell lines to identify multiple opportunities for drug repurposing: Primary screen for SJ-GBM2 cells (AID 1347091)
Outline: as §1

[4] = qHTS of pediatric cancer cell lines to identify multiple opportunities for drug repurposing: Primary screen for SK-N-MC cells (AID 1347093)
Outline: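 Metabolically active cells were quantified by ATP-dependent luminescence (CellTiter-Glo, 15 min at room temperature) following 48 h treatment. Cells had been plated at 500-1,000 per well and settled for 5 h beforehand.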

[5] = qHTS of pediatric cancer cell lines to identify multiple opportunities for drug repurposing: Primary screen for Saos-2 cells (AID 1347097); further: nearly all actives have a fitted effect of over 40% in size
Outline: (§2)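 Readout: CellTiter-Glo luminescence, 48 h treatment. Controls DMSO (neutral) and bortezomib 2.3 µM final (positive). Potency and efficacy taken from primary-screen concentration-response curves.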

[6] = qHTS of pediatric cancer cell lines to identify multiple opportunities for drug repurposing: Primary screen for A673 cells (AID 1347092); further: nearly all actives have a fitted effect of over 45% in size
Outline: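 A673 cells (500-1,000 cells/well) were treated 48 hours at 37 degrees C with compounds at 11-point (0.78 nM to 46 µM) or 8-point (0.59 nM to 46 µM) dilutions. Viability read by CellTiter-Glo luminescence; concentration-response curves fitted.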

[7] = qHTS of pediatric cancer cell lines to identify multiple opportunities for drug repurposing: Primary screen for BT-37 cells (AID 1347094)
Outline: as §2

[8] = qHTS of pediatric cancer cell lines to identify multiple opportunities for drug repurposing: Primary screen for NB-EBc1 cells (AID 1347095)
Outline: as §2

[9] = qHTS of pediatric cancer cell lines to identify multiple opportunities for drug repurposing: Primary screen for U-2 OS cells (AID 1347096); further: nearly all actives have a fitted effect of over 50% in size
Outline: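 Cells (500-1,000/well) in growth media were settled 5 h at 37 degrees C, then given compounds for 48 h. Viability was read as CellTiter-Glo luminescence. Primary runs used MIPE at 11 points (0.78 nM-46 µM) and NPC at 8 points (0.59 nM-46 µM); follow-ups used 11 points.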

[10] = qHTS of pediatric cancer cell lines to identify multiple opportunities for drug repurposing: Primary screen for SK-N-SH cells (AID 1347098); further: nearly all actives have a fitted effect of over 65% in size
Outline: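 Cells (500-1,000/well) rested 5 h, then received compounds for 48 h; metabolically active cells were measured by CellTiter-Glo luminescence. Final concentrations spanned up to 46 µM (MIPE, 11-point) or 0.59 nM-46 µM (NPC, 8-point) in primary screens, 11-point in follow-ups.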

Measured: Potency
Potency means the concentration at half of the fitted maximal effect.

COc1ccc2c(c1)CN(C)CC2c1ccc(Cl)c(Cl)c1 (stereo unspecified)
active: [3] 18700 nM | [4] 18700 nM | [5] 18700 nM
inactive: [1] | [2]

CC(C)N[C@@H]1CCn2c(=O)[nH]c3cccc(c32)[C@@H]1O
active: [2] 1180 nM | [6] 833 nM | [4] 1050 nM | [7] 27300 nM | [9] 11800 nM | [5] 5260 nM | [10] 8570 nM
inactive: [1] | [8]

O=C(O)CNC(=O)c1c(O)c2ccccc2n(Cc2ccccc2)c1=O
not listed: [4] | [6] | [8]
inactive: all other assays above

CCOCCOC(C)=O
not listed: [3]
inactive: all other assays above

CC[N+]1(CCOC(=O)C(O)(c2ccccc2)c2ccccc2)CCCCC1
not listed: [5]
inactive: all other assays above

Cc1[nH]nc2ccc(-c3cncc(OC[C@@H](N)Cc4c[nH]c5ccccc45)c3)cc12
active: [1] 1860 nM | [2] 1870 nM | [3] 1050 nM | [6] 118 nM | [4] 264 nM | [7] 1530 nM | [8] 1660 nM | [10] 304 nM
inactive: [9]

C#C[C@]1(O)C=C[C@@H]2[C@@H]3CCC4=CC(=O)CC[C@@H]4[C@H]3CC[C@@]21CC
not listed: [4] | [8]
inactive: all other assays above

C[C@]12COC(=O)C[C@@H]1CC[C@@H]1[C@H]2CC[C@@]2(C)[C@H]1CC[C@]2(C)O
not listed: [5]
inactive: all other assays above

C=C1C[C@H]2[C@H]3CCC(=O)[C@@]3(C)CC[C@@H]2[C@@]2(C)C=CC(=O)C=C12
inactive: [1] | [2] | [3] | [8] | [9] | [10]

C1=C2CCCN[C@H]2[C@@H]2C[C@H]1[C@@H]1CCCCN1C2
not listed: [3] | [4] | [6]
inactive: all other assays above

Cc1c(N)nc([C@H](CC(N)=O)NC[C@@H](N)C(N)=O)nc1C(=O)N[C@H](C(=O)N[C@@H](C)[C@H](O)[C@@H](C)C(=O)N[C@@H](C(=O)NCCc1nc(-c2nc(C(=O)NCCC[S+](C)C)cs2)cs1)[C@@H](C)O)C(O[C@H]1O[C@H](CO)[C@H](O)[C@@H](O)[C@@H]1O[C@H]1O[C@H](CO)[C@@H](O)[C@H](OC(N)=O)[C@H]1O)c1cnc[nH]1 (stereo partly specified)
active: [1] 4150 nM | [3] 1480 nM | [4] 833 nM | [7] 1370 nM | [8] 1320 nM | [5] 1660 nM
inactive: [9] | [10]
